High-throughput results deposited in PubChem by National Center for Advancing Translational Sciences (NCATS).
IL1B secr inh: blocks inflammasome-driven IL-1 beta release | THP-1 LPS/ATP IL-1B secretion, AlphaLISA, 16 h; stronger effect = lower value | activity change, % at 57.5 µM | hit rate 4.7% among 360,000 | AID 743279; in the data active = activity change below about -50%; inconclusive = mostly about -30% to -49%
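Secreted IL-1B measured by AlphaLISA bead assay after 16 h compound exposure of THP-1 cells; compounds (final up to 57.5 uM) added 1 h before LPS (250 ng/mL) and ATP (1.25 mM) stimulation; lower signal means less secretion.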
HT1080 IDH1KD tx: HT-1080 IDH1 knockdown cell toxicity (counter line) | HT-1080 IDH1 knockdown viability, ATP luminescence, 48 h | Potency, µM (series often up to 46.1 µM), for the others: at the top dose activity, negative = toxicity, actives largely listed as cytotoxic | hit rate 2% among 360,000;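 note: potency is the fitted concentration of half-maximal effect; 0% = DMSO wells and -100% = cell-free medium wells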
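In this qHTS, HT-1080 cells depleted of IDH1 are exposed for 48 h at 37 °C to compound titrations. Toxicity is scored from CellTiter-Glo luminescence, with DMSO as full viability and medium alone as none.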
DT40 TDP1 no CPT: qHTS for Inhibitors of human tyrosyl-DNA phosphodiesterase 1 (TDP1): qHTS in cells in absence of CPT | hit rate 15% among 420,000 | AID 686978, 2013 | DT40 Tdp1-/- hTDP1 cells, no CPT, ATP luminescence, 48 h | Potency, µM (series often up to 46.2 µM), inactives show top-dose activity change, negative = growth inhibition, usual class: inhibitors; note: potency is the fitted concentration of half-maximal effect; nearly all actives have a fitted effect of over 55% in size
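Compound effects on proliferation are scored in DT40 Tdp1-/-;hTDP1 cells in the absence of CPT. ATP levels (CellTiter-Glo luminescence) are recorded after a ≥48 hr, 37 °C incubation.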
HT1080-NT tox: kills 2HG-producing HT-1080-NT fibrosarcoma cells; HT-1080-NT fibrosarcoma viability, CellTiter-Glo ATP luminescence, 48 h; Potency, µM (highest dose often 46.1 µM), without a hit: at the highest dose activity, negative = less viability, hits mostly cytotoxic; hit rate 1.6% among 360,000;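 note: NT is the 2HG producing partner of a matched IDH1 knockdown line; potency is the fitted concentration of half-maximal effect; 0% = DMSO-treated cells and -100% = media-only wells without cells; nearly all actives have a fitted effect of over 55% in size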
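Toxicity toward the 2HG-producing NT line was scored as %Activity, normalised to DMSO and no-cell wells, from CellTiter-Glo luminescence after 48 hours' treatment.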
TDP1 cell CPT: DT40-hTDP1 cell growth loss with CPT; chicken DT40 Tdp1-/-;hTDP1 cells + 20 nM CPT, ATP luminescence, 48 h; Potency, µM (titrated, usually from 46.2 µM), for the others: at the top dose activity change, negative = growth inhibition, actives largely listed as inhibitors; hit rate 12% among 420,000; AID 686979; note: potency is the fitted concentration of half-maximal effect; nearly all actives have a fitted effect of over 55% in size
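Cell growth measured by CellTiter-Glo luminescence after a minimum 48 h, 37 C compound exposure with 20 nM CPT in Tdp1-knockout DT40 cells stably expressing hTDP1, seeded 400/well; qHTS titration format.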
* hit, by the source's call; i = inactive; ? = inconclusive; · = no result given; [ ] = another dose, or the depositor's remark. The list is not random: actives were taken first. Their share in the collection is about 19%. Unless noted, calls come from the whole dose curve; as a rule, active = well fitted curve in the direction sought with a large enough effect; inconclusive = small, poorly fitted or top-dose-only effect, or another doubt; inactive = no such curve, though single readings can be large; an effect the other way counts as inactive or inconclusive. Unless noted, % is set by controls: 0 for no effect and ±100 for the full control effect.

SMILES	IL1B secr inh	HT1080 IDH1KD tx	DT40 TDP1 no CPT	HT1080-NT tox	TDP1 cell CPT
COc1ccccc1Nc1nc(N)nc(-c2oc3ccccc3c2C)n1	-19	-8%	?	-2%	8.2µM*
Cc1c(Cl)cccc1-n1c(SCC(=O)NCc2ccccc2)nc2n[nH]c(C)c2c1=N	·	·	12µM*	·	15µM*
O=C(CCc1c[nH]c2ccccc12)N1CCC(n2c(C3CCCO3)nc3cc(C(F)(F)F)ccc32)CC1 (stereo unspecified)	·	·	-13%	·	10%[9.04 µM]
COc1ccccc1NS(=O)(=O)c1cc(NC(=O)c2cccs2)ccc1N1CCCCC1	7	1%	15µM*	15%	16µM*
Cc1ccc(OCC(=O)Nc2ccc(O)c(-c3nc4cc(C)c(C)cc4o3)c2)cc1	·	·	1.6µM*	·	?
CC(=O)Oc1c(-c2ccc(Br)o2)oc2ccccc2c1=O	-29	?	15µM*	-19%	26µM*
O=C(CCNc1cccc(Cl)c1)c1ccco1	4	?	8.2µM*	?	7.3µM*
CCCCNC(=O)CC1Nc2cc(C)c(C)cc2NC1=O (stereo unspecified)	·	·	5.2µM*	·	4.6µM*
CC(=O)c1ccc(OCc2cc(C(=O)NC3CCCCC3)no2)cc1	-15	19%	0%	-5%	-19%
O=C(N/N=C/c1cc(Cl)cc([N+](=O)[O-])c1O)c1ccccc1NS(=O)(=O)c1cccs1	59	14%	-5%	14%	5%
O=C(CNC(=O)c1ccccc1Cl)NCC(c1cccs1)N1CCOCC1 (stereo unspecified)	10	1%	-2%	6%	-6%
COc1ccc(/C=C/CN2CCCC(CCC(=O)NCc3ccc(F)c(F)c3)C2)cc1 (stereo unspecified)	-84*	?	16µM*	?	?
Cc1ccc(C(=O)Nc2cccc(C(=O)OCc3cc(=O)n4nc(C5CC5)sc4n3)c2)cc1	·	·	-16%	·	2%
COc1cc2ncnc(NCCCN3CCOCC3)c2cc1OC	-2	0%	4%	9%	6%
CC(=NCCCn1ccnc1)c1c(C)[nH]n(-c2ccc([N+](=O)[O-])cc2)c1=O	0	0%	-27%	-9%	-11%
COc1cc(/C=C2/SC(=Nc3ccc(O)cc3)NC2=O)cc(OC)c1O	29	-9%	12µM*	-27%	16µM*
CC(=O)Nc1ccc(-c2ccnc3c2CC(C)(C(=O)Nc2cccc(OC(F)(F)F)c2)O3)cc1 (stereo unspecified)	-17	?	16µM*	26µM*	?
C[C@H](NC(=O)C1CCN(S(=O)(=O)c2ccccc2)CC1)C(=O)NC1CC1	17	-2%	-3%	4%	-10%
COc1ccccc1Cc1nc2ccccc2nc1SCC(=O)Nc1c(C)cccc1C	·	·	2%	·	-3%
COC(=O)c1ccc(NC(=O)Cc2ccc(F)cc2)cc1	-1	-5%	?	-15%	?
O=C(Nc1nnc(SCc2ccc(F)cc2)s1)c1cccnc1Cl	7	0%	-18%	-2%	0%
CC1=C(C#N)C(=O)NC1(C)O (stereo unspecified)	7	4%	-20%	15%	-12%
COc1ccc(C(=O)Oc2cc(-c3ccc4c(c3)OCO4)cc(=O)c3c(C)oc(C)c23)cc1	·	·	-30%	·	?
COc1cc(CNCCc2ccccc2)ccc1OCc1ccc(Cl)nc1	-52*	?	?	-27%	?
Cc1ccc(CNC(=O)C2CCN(c3nn4cc(-c5ccc(F)cc5)nc4s3)CC2)cc1	·	·	-8%	·	-6%
SMILES	IL1B secr inh	HT1080 IDH1KD tx	DT40 TDP1 no CPT	HT1080-NT tox	TDP1 cell CPT
COC(=O)c1ccc2nc(NC(=O)C3CCCCC3)sc2c1	10	14%	11%	9%	?
COc1ccc(NC(=O)COC(=O)CO/N=C(\C)c2ccc3c(c2)OCO3)cc1S(N)(=O)=O	0	12%	-11%	0%	1%
COC(=O)C[C@H]1c2cc(F)cc(F)c2S(=O)(=O)N1C1CCN(Cc2ccccc2)CC1	-1	-8%	6.5µM*	0%	9.2µM*
CC(N)=NCCC[C@H](N)C(=O)O	·	·	-3%	·	14%
O=C1CC(SCc2nc3ccccc3[nH]2)C(=O)N1c1cccc(Cl)c1 (stereo unspecified)	11	19%	13µM*	13%	?
CCc1ccc(-c2cc(C)no2)cc1S(=O)(=O)NCCCN1CCN(c2ccccc2)CC1	-19	?	?	18µM*	?
CCOc1ccccc1-n1c(SCC(=O)Nc2ccc(CC)cc2)nc2n[nH]c(C)c2c1=N	-7	?	13µM*	-9%	12µM*
Cc1ccc(Cn2cccc2/C=N/NC(=S)Nc2ccc(C)cc2)cc1	68	?	6.5µM*	-21%	4.6µM*
CCc1ccc(NC(=O)CCc2nnc3n(C)c(=O)c4sccc4n23)cc1	·	·	?	·	-11%
COCCn1c(SCC(=O)Nc2ccc(Cl)c(S(=O)(=O)N(C)C)c2)nc2ccccc21	0	-21%	16µM*	-23%	?
CC12CC[C@@](C(=O)O)(C(=O)C1=O)C2(C)C	·	·	4%[9.04 µM]	·	20%[9.04 µM]
COc1ccc(-c2oc3ncnc(NCCN4CCOCC4)c3c2-c2ccc(OC)cc2)cc1	18	-1%	15µM*	1%	?
CCC(C(=O)OCC(=O)Nc1cc(Cl)cc(Cl)c1)c1ccccc1 (stereo unspecified)	18	2%	-24%	-4%	?
Cc1ccc2[nH]c(C(=O)O)c(NC(=O)CN3CCN(c4cccc(C)c4C)CC3)c2c1	45	?	23µM*	?	?
C/C(=N\NC(=O)c1cccc(S(=O)(=O)N2CCCC2)c1)c1ccc(OCC(=O)N(C)C)cc1	-7	3%	-15%	0%	-21%
N=c1c2ccccc2nc2n1CCCCCCCCCCC2	-87*	23µM*	7.3µM*	?	5.2µM*
CCCCCc1c(-c2cccc(OC)c2)ncn1CCc1ccccc1OC	-86*	?	7.3µM*	21µM*	8.2µM*
CCN(CC)CC1CN(N=Cc2ccc([N+](=O)[O-])o2)C(=O)O1 (stereo unspecified)	8	-17%	16µM*	-20%	15µM*
Cc1ccccc1-c1nc2cc(Cl)ccc2c(=O)o1	0	-3%	16µM*	0%	?
O=C(NCc1cccs1)C1CCCN1C(=O)Nc1ccc(F)cc1 (stereo unspecified)	9	13%	-1%	25%	-1%
Clc1cccc(-c2cccc3nccn23)c1	16	-18%	21µM*	12%	23µM*
